Assay [1] can be described thus: ATG_TAL_CIS: Attagene CIS-FACTORIAL HepG2 Assay for human TAL Basal Promoter (AID 2282966).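 Also: background control endpoint measuring basal TAL promoter reporter mRNA not a specific factor.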 To be noted: HepG2 Attagene cis-factorial TAL promoter reporter; actives raise or lower the signal. The procedure, abridged:
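HepG2, transient MRTU transfection, 24 h compound exposure; RNA → oligo(dT) RT → PCR → 6-FAM primer extension → HpaI digest → CE fluorescence. Bidirectional curve fit vs DMSO. Background-control readout.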

Assay [2] is described as follows: ATG_TGFb_CIS: Attagene CIS-FACTORIAL HepG2 Assay for human Transforming Growth Factor (TGF) (AID 2282967). To be noted: HepG2 Attagene CIS TGFb reporter, mRNA transcription; actives raise or lower the signal. The essentials: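 After a 24-hour incubation with compound, transfected HepG2 cells were lysed for RNA; reporter cDNA was amplified, fluorescently end-labeled and separated by CE. DMSO served as baseline for bidirectional fits.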

The nature of assay [3]: ATG_VDRE_CIS: Attagene CIS-FACTORIAL HepG2 Assay for human Vitamin D Receptor Element (VDRE) (AID 2282968). To be noted: HepG2 VDRE cis-reporter transcription, actives raise or lower the signal. The essentials:
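Readout is VDRE-driven reporter mRNA reflecting endogenous factor activity in human HepG2 cells, sampled 24 h post-dose. Quantification used labelled RT-PCR products separated by capillary electrophoresis; bidirectional analysis relative to DMSO.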

Assay [4] deals with X-box-binding protein 1 (Homo sapiens) (UniProt P17861). Briefly: ATG_Xbp1_CIS: Attagene CIS-FACTORIAL HepG2 Assay for human X-box Binding Protein 1 (XBP1) (AID 2282972). As to conditions: HepG2 XBP1 cis-element reporter, Attagene multiplex; actives raise or lower the signal. The procedure, abridged:
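Changes in reporter transcript abundance, read by RT-PCR and capillary electrophoresis, reflect endogenous transcription factor activity. Transfected HepG2 cells received compound for 24 hours; DMSO defined baseline for bidirectional analysis.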

Assay [5] addresses Androgen receptor (Homo sapiens) (UniProt P10275). The experiment in a line: ATG_AR_TRANS: Attagene TRANS-FACTORIAL HepG2 Assay for human Androgen Receptor (AR) (AID 2282973; active = hit-call score of the fitted dose curve at least 0.9, where 1 is the maximum). As to conditions: HepG2 Attagene TRANS-FACTORIAL AR reporter transcription. The procedure, abridged:
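Readout is reporter transcript abundance, quantified by fluorescent RT-PCR products separated on capillary electrophoresis. Human HepG2 liver cells carried transiently transfected NR-Gal4 chimera plus GAL4-UAS reporter constructs and were dosed for 24 h; activity scored upward versus DMSO.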

Assay [6] is described as follows: ATG_M_19_TRANS: Attagene TRANS-FACTORIAL HepG2 Assay for M19 Transcription Factor (Internal Marker) (AID 2282974; active = hit-call score of the fitted dose curve at least 0.9, where 1 is the maximum). As to conditions: HepG2 Attagene TRANS-FACTORIAL M19 internal marker reporter. The procedure, abridged: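 After transfection of HepG2 with GAL4-UAS-driven reporter constructs, cells are dosed for 24 h. Total RNA is reverse-transcribed, reporter sequences PCR-amplified and labelled, then HpaI-digested and sized by capillary electrophoresis.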

Assay [7] deals with Estrogen-related receptor gamma (Homo sapiens) (UniProt P62508). The experiment in a line: ATG_ERRg_TRANS: Attagene TRANS-FACTORIAL HepG2 Assay for human Estrogen-Related Receptor gamma (ERRg) (AID 2282977; active = hit-call score of the fitted dose curve at least 0.9, where 1 is the maximum;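 also: hits increase reporter signal over DMSO so potencies reflect activators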). As to conditions: HepG2 Attagene TRANS reporter, ERRg transactivation. The procedure, abridged:
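Induction of reporter transcripts through a chimeric NR-Gal4 protein is quantified in transfected human HepG2 liver cells after 24 h chemical exposure, using RT-PCR with capillary electrophoresis detection and DMSO as baseline.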

Assay [8] has as its target Steroid hormone receptor ERR1 (Homo sapiens) (UniProt P11474). The experiment in a line: ATG_ERRa_TRANS: Attagene TRANS-FACTORIAL HepG2 Assay for human Estrogen-Related Receptor alpha (ERRa) (AID 2282971; active = hit-call score of the fitted dose curve at least 0.9, where 1 is the maximum). To be noted: HepG2 Attagene TRANS reporter, ERRa transactivation. The procedure, abridged: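 Transfected HepG2, 24 h dosing, ERRa-Gal4 chimera driving GAL4-UAS reporter. Readout: reporter mRNA via RT-PCR plus capillary electrophoresis (fluorescence). Positive direction vs DMSO control.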

The nature of assay [9]: ATG_GAL4_TRANS: Attagene TRANS-FACTORIAL HepG2 Assay for GAL4 (Internal Marker) (AID 2282976; active = hit-call score of the fitted dose curve at least 0.9, where 1 is the maximum). To be noted: HepG2 Attagene TRANS GAL4 internal marker reporter. The procedure, abridged: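 RT-PCR/capillary electrophoresis readout of reporter mRNA. HepG2, transient MRTU transfection (GAL4-UAS reporters), 24 h compound exposure. Background-control endpoint, positive direction vs DMSO baseline.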

For assay [10], the target named is Nuclear receptor subfamily 1 group I member 3 (Homo sapiens) (UniProt Q14994). Briefly: ATG_CAR_TRANS: Attagene TRANS-FACTORIAL HepG2 Assay for human Constitutive Androstane Receptor (CAR) (AID 2282969; active = hit-call score of the fitted dose curve at least 0.9, where 1 is the maximum;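 also: activators raise reporter mRNA above DMSO so AC50 marks induction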). To be noted: HepG2 Attagene TRANS-FACTORIAL CAR reporter. The essentials:
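Signal is reporter mRNA induction relative to DMSO, measured 24 h after dosing by RT-PCR with fluorescent primer extension and capillary electrophoresis. Human HepG2 liver cells carried transiently transfected chimeric NR-Gal4/GAL4-UAS reporter constructs.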

The record followed here is PubChem BioAssay (EPA / NIEHS).

Results filed as inconclusive are left out. Calls of active or inactive are those of the source. The calls were made as follows, unless noted: active = hit-call score of the fitted dose curve at least 0.9, where 1 is the maximum; inactive = score below 0.9.

Steroid hormone receptor ERR1 (Homo sapiens), sequence (P11474 whole entry, looked up, the tested form may be a part): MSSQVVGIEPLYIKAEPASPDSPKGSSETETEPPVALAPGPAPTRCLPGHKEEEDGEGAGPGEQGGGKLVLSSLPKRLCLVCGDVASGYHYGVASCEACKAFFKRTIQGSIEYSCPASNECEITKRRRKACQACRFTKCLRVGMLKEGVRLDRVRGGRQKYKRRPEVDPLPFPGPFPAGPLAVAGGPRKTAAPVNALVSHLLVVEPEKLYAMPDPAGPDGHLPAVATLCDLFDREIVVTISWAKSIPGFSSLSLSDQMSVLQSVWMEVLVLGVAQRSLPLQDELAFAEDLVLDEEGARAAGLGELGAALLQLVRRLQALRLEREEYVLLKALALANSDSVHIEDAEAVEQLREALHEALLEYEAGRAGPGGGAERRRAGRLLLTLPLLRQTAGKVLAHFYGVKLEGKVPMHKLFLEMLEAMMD
Estrogen-related receptor gamma (Homo sapiens), sequence (P62508 whole entry, looked up, the tested form may be a part): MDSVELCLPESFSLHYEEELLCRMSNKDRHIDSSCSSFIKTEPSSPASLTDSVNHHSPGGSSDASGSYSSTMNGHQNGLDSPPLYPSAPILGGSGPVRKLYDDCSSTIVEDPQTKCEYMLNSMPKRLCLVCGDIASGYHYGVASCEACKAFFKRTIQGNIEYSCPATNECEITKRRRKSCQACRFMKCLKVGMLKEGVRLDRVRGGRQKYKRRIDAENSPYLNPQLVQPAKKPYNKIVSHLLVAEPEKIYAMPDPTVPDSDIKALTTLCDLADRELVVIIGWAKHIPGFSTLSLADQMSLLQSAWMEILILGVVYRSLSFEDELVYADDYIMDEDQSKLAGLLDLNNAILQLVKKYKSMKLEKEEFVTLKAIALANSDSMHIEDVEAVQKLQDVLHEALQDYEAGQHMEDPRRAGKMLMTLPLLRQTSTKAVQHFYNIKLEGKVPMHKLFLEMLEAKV
X-box-binding protein 1 (Homo sapiens), sequence (P17861 whole entry, looked up): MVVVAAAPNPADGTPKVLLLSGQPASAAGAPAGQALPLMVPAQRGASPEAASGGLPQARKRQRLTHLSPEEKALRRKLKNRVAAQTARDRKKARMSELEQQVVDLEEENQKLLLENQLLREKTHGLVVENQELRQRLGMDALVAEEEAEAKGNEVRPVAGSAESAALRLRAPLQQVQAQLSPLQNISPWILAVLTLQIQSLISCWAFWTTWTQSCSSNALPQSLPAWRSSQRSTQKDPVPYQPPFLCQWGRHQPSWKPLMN
Nuclear receptor subfamily 1 group I member 3 (Homo sapiens), sequence (Q14994 whole entry, looked up, the tested form may be a part): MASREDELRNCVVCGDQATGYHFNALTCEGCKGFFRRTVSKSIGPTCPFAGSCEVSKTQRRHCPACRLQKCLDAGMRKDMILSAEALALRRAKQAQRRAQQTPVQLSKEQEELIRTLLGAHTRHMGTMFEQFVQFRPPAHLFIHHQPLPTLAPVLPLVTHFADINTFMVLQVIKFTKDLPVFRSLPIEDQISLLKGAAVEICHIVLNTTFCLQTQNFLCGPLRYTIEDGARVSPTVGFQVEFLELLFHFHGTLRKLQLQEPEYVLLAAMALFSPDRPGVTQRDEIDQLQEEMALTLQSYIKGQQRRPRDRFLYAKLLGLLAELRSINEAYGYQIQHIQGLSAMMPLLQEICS
Androgen receptor (Homo sapiens), sequence (P10275 whole entry, looked up, the tested form may be a part): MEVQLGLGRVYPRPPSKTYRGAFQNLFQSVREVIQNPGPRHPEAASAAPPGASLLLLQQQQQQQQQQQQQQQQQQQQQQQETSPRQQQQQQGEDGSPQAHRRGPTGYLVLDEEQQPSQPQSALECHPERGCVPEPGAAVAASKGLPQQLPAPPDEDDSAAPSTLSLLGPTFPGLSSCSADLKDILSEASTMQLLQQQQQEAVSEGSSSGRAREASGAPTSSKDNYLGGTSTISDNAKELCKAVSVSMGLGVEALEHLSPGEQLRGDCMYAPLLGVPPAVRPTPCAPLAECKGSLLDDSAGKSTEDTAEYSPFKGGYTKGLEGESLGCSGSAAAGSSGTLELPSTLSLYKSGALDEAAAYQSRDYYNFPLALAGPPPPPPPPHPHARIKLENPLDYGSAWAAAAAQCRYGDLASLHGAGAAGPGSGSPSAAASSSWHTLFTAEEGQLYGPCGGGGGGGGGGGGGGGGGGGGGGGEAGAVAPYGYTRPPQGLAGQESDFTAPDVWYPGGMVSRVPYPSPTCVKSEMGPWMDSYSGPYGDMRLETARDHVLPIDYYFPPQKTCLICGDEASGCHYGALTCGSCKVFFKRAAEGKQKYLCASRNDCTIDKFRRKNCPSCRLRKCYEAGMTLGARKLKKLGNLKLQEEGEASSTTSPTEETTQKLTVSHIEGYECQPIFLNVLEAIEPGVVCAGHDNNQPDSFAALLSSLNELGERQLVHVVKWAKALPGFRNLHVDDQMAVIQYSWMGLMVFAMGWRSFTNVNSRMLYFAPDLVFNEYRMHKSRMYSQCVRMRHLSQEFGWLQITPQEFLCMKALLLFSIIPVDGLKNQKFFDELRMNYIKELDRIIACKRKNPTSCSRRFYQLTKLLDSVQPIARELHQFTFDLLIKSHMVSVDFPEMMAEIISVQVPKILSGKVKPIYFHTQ

Consider `CC(C)(O)c1cnn2c(-c3ccc(F)c(-c4c(F)cccc4C#N)c3)cnc2n1`, for which the call in assay [1], in assay [2], in assay [4], in assay [5], in assay [6] and in assay [7] was inactive. For the same compound, the AC50 (in general, the midpoint of the concentration-response curve, whichever way the signal moves) in assay [3] is 0.538 µM (active).

For the compound `Brc1ccc(Oc2ccccc2)cc1`, the compound was classed as inactive in assay [1], in [2], in [3] and in assay [4].

With `COC(=O)c1ccccc1N`, the compound was called inactive in assay [1], in assay [2], in assay [3], in [8], in assay [4] and in assay [6].

Take `CCN(CC)N=O`: the compound was classed as inactive in assay [1], in assay [2], in [3] and in assay [4].

For `[Cl-].[Cl-].[Hg+2]`, the compound was called inactive in assay [1], in assay [2], in assay [3], in assay [4] and in assay [6].

For `Cc1ccc(N)c(N)c1`, the compound was called inactive in [1], in [2], in [3] and in [4].

`Clc1ccc(Cl)c(Cl)c1`: the compound was called inactive in [1], in assay [2], in assay [3], in assay [8], in [4] and in assay [9].

`Oc1ccc2ccc3cccc4ccc1c2c34`: the compound was classed as inactive in [1], in assay [2], in assay [3], in [4] and in [6].

Take `Cc1cccc(N)c1N`: the result in [1], in assay [2], in assay [10] and in assay [7] was inactive. In addition, the results for the AC50 in assay [3] and in assay [4] were 106 µM (active) and 150 µM (active), respectively.

As to `COc1cc(C=O)cc2c1[C@H](COC(N)=O)[C@]1(OC(C)=O)ON2C[C@H]2[C@@H]1N2C(C)=O`, the AC50 is 57.3 µM (active) in assay [1], 60.4 µM (active) in assay [2], 0.146 µM (active) in [3] and 33.4 µM (active) in assay [4]. Besides, the result in assay [8] and in [9] was inactive.

Consider `Clc1ccccc1Cl`, for which the result in assay [1], in assay [2], in [3] and in assay [4] was inactive.

For `[O-][Cl+]O`, the call in assay [1], in assay [2], in assay [3], in assay [8], in [4] and in assay [6] was inactive. Moreover, in [9], the call was inactive.

With `O=C(O)C1C2CCC(O2)C1C(=O)O` (stereo unspecified), the result in assay [1] and in [2] was inactive. For the same compound, the AC50 in assay [3] and in assay [4] was 100 µM (active) each time.

`O=C(N[C@H](c1ccccc1)[C@@H]1CN2CCC1CC2)c1c(Cl)ccc(C(F)(F)F)c1Cl`: the result in assay [1], in assay [2], in [3], in assay [8], in assay [4] and in assay [7] was inactive.

Turning to `Nc1cc(Cl)cc(C(=O)O)c1Cl`, the outcome in assay [1], in assay [2], in assay [3], in assay [8], in assay [4] and in assay [7] was inactive.

In the case of `Nc1ccc(N=Nc2ccccc2)cc1`, the AC50 is 100 µM (active) in assay [1], 54 µM (active) in assay [3] and 73.9 µM (active) in assay [4]. Also, the result in [2], in assay [8], in assay [6] and in assay [7] was inactive.

For `CN(C)c1ccccc1`, the compound was called inactive in assay [1], in assay [2], in [3], in assay [8], in [4] and in assay [9]. For the same compound, the call in [7] was inactive.

On to `CC(C)(C)OOC(=O)c1ccccc1`, for which the result in [1], in [2] and in [3] was inactive. Also, in assay [4], the AC50 was 150 µM (active).

For `Cc1ccc(N=C=O)cc1N=C=O`, the result in assay [1], in assay [2], in assay [3], in [4] and in assay [7] was inactive.

For `Nc1ccc(Oc2ccc(N)cc2)cc1`, the compound was called inactive in assay [1], in assay [2], in assay [10], in assay [8], in assay [4] and in [7].

On to `COP(=S)(OC)SCN1C(=O)c2ccccc2C1=O`, for which the call in [1], in [2], in assay [4] and in [6] was inactive.

Consider `CCCCCCCCCCCCCN1CC(C)OC(C)C1` (stereo unspecified), for which the compound was called inactive in assay [1], in assay [2] and in assay [4].
